M18AAP inhibitor = blocks P. falciparum M18 aspartyl aminopeptidase; recombinant PfM18AAP, H-Glu-NHMec fluorogenic cleavage; inhibition, % at 7.35 µM; actives 1.2% (n = 290,000);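 active = inhibition above the campaign mean inhibition over all tested compounds plus 3 SD, cut at about 28% in these data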
Rce1 inhib = blocks yeast Ras-converting enzyme; Q03530; yeast membranes, quenched prenylated peptide cleavage fluorescence; calls only; actives 0.27% (n = 290,000); AID 2563;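 active = fall in fluorescence gain of 50% or more versus controls, with final raw signal at or below 3038400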
Target sequence (Q03530 whole entry, looked up): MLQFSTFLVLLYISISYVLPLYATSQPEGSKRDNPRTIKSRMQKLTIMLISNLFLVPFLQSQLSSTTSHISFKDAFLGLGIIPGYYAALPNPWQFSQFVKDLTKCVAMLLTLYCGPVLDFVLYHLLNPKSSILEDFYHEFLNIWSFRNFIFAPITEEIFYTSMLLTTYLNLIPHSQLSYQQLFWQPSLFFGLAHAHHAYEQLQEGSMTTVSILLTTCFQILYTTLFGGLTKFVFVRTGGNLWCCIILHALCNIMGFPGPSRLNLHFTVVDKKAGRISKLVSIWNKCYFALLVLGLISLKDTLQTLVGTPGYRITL
GC-A act = GC-A (human) enzyme activation. AID 1671463. actives 0.14% (n = 370,000). activation, % at 10 µM. HEK293 GC-A cells, cGMP TR-FRET, EC30 ANP; 0% at EC30 ANP, 100% saturating ANP; in the data active = activation above about 40%
PLCg1 inh = PLC-gamma1 (human) inhibition, primary screen | purified PLC-gamma1, fluorogenic substrate, fluorescence | inhibition, % at 12.2 µM | actives 0.84% (n = 370,000) | AID 720700; in the data active = inhibition above about 9.5%
PLCb3 inh = inhibitors of human phospholipase C beta3; Purified PLC-beta3, fluorogenic substrate, fluorescence; actives 0.18% (n = 370,000); Q01970; inhibition, % at 12.2 µM; in the data active = inhibition above about 11%
NPR2 activator = GC-B (human) receptor activation. HEK293-GC-B cells, CNP EC30, cGMP TR-FRET; 0% at EC30 CNP, 100% saturating CNP. activation, % at 10 µM. actives 0.11% (n = 370,000). AID 1920062;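 active = activation at 10 µM reaching about 35% in either raw or pattern-adjusted values, limit read from the data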
Of the large screens only hits and unclear results are named; the others gave an inactive call. Most compounds without a hit are left out; they make up all but 2.2% or so of the library.

C#CCNC(=O)/C=C/c1ccc(OC)cc1	none
O=S(=O)(c1ccccc1)N(Cc1ccccc1)c1ccccn1	none
CNC(=O)c1c(NC(=O)c2ccc(S(=O)(=O)N3CCCC3)cc2)sc2c1CCN(C(C)C)C2	M18AAP inhibitor 32
COc1ccc(-c2oc3ccc(N4CCOCC4)cc3c2C#Cc2ccc(N)cc2)cc1	Rce1 inhib active (no result: M18AAP inhibitor)
Cn1c(=O)[nH]c(=O)c2c1nc(NC1CCCCC1)n2Cc1ccccc1	GC-A act 52, NPR2 activator 39
COc1cc(NC(=O)C(OC(=O)CNC(=O)c2ccccc2)c2ccccc2)cc(C(F)(F)F)c1 (stereo not given)	none (no result: M18AAP inhibitor, Rce1 inhib)
COc1cccc(-c2nnc(SCc3cc(C)ccc3C)n2Cc2ccco2)c1	none (no result: M18AAP inhibitor, Rce1 inhib)
Cn1c(=O)c2c(nc(NCC3CCCO3)n2Cc2cccc(Br)c2)n(C)c1=O (stereo not given)	NPR2 activator 38
CC(C)CNc1nnnc2c1sc1nc(N3CCOCC3)c3c(c12)CC(C)(C)SC3	GC-A act 52, NPR2 activator 40
O=C(N[C@H]1CCCCNC1=O)c1cc(COc2ccc(F)cc2F)on1	GC-A act 66
NC(=O)/C(=C/c1ccco1)NC(=O)c1ccc(Br)o1	M18AAP inhibitor 29
O=C1CSc2ccc(C(=O)N3CCCC(C(=O)N4CCOCC4)C3)cc2N1 (stereo not given)	none (no result: M18AAP inhibitor, Rce1 inhib)
CC(=O)Nc1cc(C(F)(F)F)ccc1Oc1cccc(Br)c1	Rce1 inhib active
CCOC(=O)[C@@]12CCCC=C1N(CCc1ccc(Cl)cc1)C(=O)[C@H]2CC(=O)NCc1ccc(OC)c(OC)c1	none (no result: M18AAP inhibitor, Rce1 inhib)
O=C(/C=C/c1ccc([N+](=O)[O-])cc1)N(c1ccccn1)C1CCCCC1	M18AAP inhibitor 42.6
Cc1cc[n+](-c2[nH]c(=O)sc2/C=N/NC([S-])=Nc2ccccc2)cc1	M18AAP inhibitor 31
Cc1cc(C)n2cc(CSc3nncn3C)nc2n1	Rce1 inhib active
COC(=O)C1=C(C)N(Cc2cccc(C(F)(F)F)c2)C(=NCc2ccccc2C(F)(F)F)NC1c1cccc(F)c1 (stereo not given)	none (no result: M18AAP inhibitor, Rce1 inhib)
CCC(=O)N1CCC(C(=O)NC2CCCc3ccccc32)CC1 (stereo not given)	none (no result: M18AAP inhibitor, Rce1 inhib)
COC(=O)C1CCCN1S(=O)(=O)c1ccc2ccccc2c1 (stereo not given)	Rce1 inhib active
OCCN(CCO)c1cc2c3ccccc3ccc2c2ccccc12	none (no result: M18AAP inhibitor, Rce1 inhib)
O=C(Nc1cccnc1Oc1ccc(Cl)cc1)c1cccc2ccccc12	Rce1 inhib active
COC(=O)CCC(=O)NC(=S)Nc1sc(C)c(C)c1C(N)=O	none
Cc1ccc(-c2cc(-c3nnc(SCC(=O)NC4CCCCC4)n3N)[nH]n2)cc1	none (no result: M18AAP inhibitor, Rce1 inhib)
Cc1ccccc1-c1nnc2n1N=C(c1ccc(O)c(O)c1)CS2	none (no result: M18AAP inhibitor, Rce1 inhib)
Cc1ccc(-n2c(SCC(=O)Nc3cc(C)on3)nc3c([nH]c4ccccc43)c2=O)cc1	GC-A act 79
Cc1ccc(C)c(NC(=O)C2CCCN(S(=O)(=O)c3cccnc3)C2)c1 (stereo not given)	none
CCC(CC)c1nnc(NC(=O)COc2ccc3c(c2)OCO3)s1	M18AAP inhibitor 30 (no result: Rce1 inhib)
Cc1nc(N2CCN(C(=O)C3CC3)CC2)c2c3c(sc2n1)CC(C)CC3 (stereo not given)	none (no result: M18AAP inhibitor, Rce1 inhib)
C[C@H]1[C@@H](O)CC[C@@]23CCCN2C(=O)CCC[C@@H]13	none (no result: M18AAP inhibitor, Rce1 inhib)
CCOC(=O)C1C(=O)C=C(c2cccs2)CC1c1ccccc1C (stereo not given)	none
CCc1c(C)sc(NC(=O)c2ccoc2C)c1C(N)=O	M18AAP inhibitor 40 (no result: Rce1 inhib)
COc1ccc(-c2cc3ccccc3n2CC(O)CNCCO)cc1 (stereo not given)	Rce1 inhib active
Cc1ccc2occ(/C=N/O)c(=O)c2c1	none
CN1C(=O)c2cc(NC(=O)Nc3ccccc3)ccc2OC[C@H]2O[C@@H](CC(=O)Nc3cc(F)ccc3F)CC[C@@H]21	none (no result: M18AAP inhibitor, Rce1 inhib)
O=C(CNC(=O)c1ccc(Cl)cc1)OC1CCOC1=O (stereo not given)	none
CC(=O)Nc1ccc(Cl)cc1C1COC(=O)C1=N (stereo not given)	Rce1 inhib active
Cc1ccc(C2CCC3(CCC(=O)N3CCOC(=O)Nc3ccc(Br)cc3)CC2)cc1 (stereo not given)	none (no result: M18AAP inhibitor, Rce1 inhib)
Cc1cc(C)nc(N2CCC(C(=O)N(C)CCc3ccccn3)CC2)n1	none (no result: M18AAP inhibitor, Rce1 inhib)
COc1cc2c(cc1OC)C(c1cccs1)N(C(=O)c1cccnc1)CC2 (stereo not given)	PLCg1 inh 9.9
